Experimental data as given in PubChem BioAssay (Tox21).
Records with an inconclusive call do not appear. Entries that show only a call come without a potency. Unmarked numbers belong to inactive results. Calls of active or inactive are those of the source. Unless noted, calls come from the whole dose curve; as a rule, active = well fitted curve in the direction sought with a large enough effect in the repeat runs; inconclusive = weak or mixed curves; inactive = no such curve, though single readings can be large; an effect the other way counts as inactive or inconclusive.

Assays:
[1] = qHTS assay to identify small molecule antagonists of the thyroid receptor (TR) signaling pathway (AID 743065); note: series mostly up to about 70 µM; nearly all actives have a fitted effect of over 55% in size
In short: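 GH3.TRE-Luc rat pituitary cells carrying two TR response elements driving luciferase were plated for 4 h, given compound plus 1 nM T3 (final), and incubated 23.5 h at 37 C. ONE-Glo luminescence measured reporter inhibition; CellTiter-Fluor fluorescence tracked cytotoxicity.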

[2] = tested on: thyroid hormone receptor (rat, GH3 cells); experiment: qHTS assay to identify small molecule agonists of the thyroid receptor (TR) signaling pathway (AID 743066; calls by dose curve)
[3] = target: Estrogen receptor (Homo sapiens) (UniProt P03372); experiment: qHTS assay to identify small molecule antagonists of the estrogen receptor alpha (ER-alpha) signaling pathway (AID 743069; active = well fitted curve in the direction sought with a large enough effect in the signal ratio in the repeat runs, not every such curve was filed as active; the % refers to the signal ratio)
In short: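 Screening used a UAS-driven beta-lactamase reporter integrated into HEK293 cells expressing ER-alpha, stimulated with 17beta-estradiol alongside test compounds over 18 hr at 37C; signal came from LiveBLAzer B/G FRET fluorescence.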

[4] = target: Estrogen receptor (Homo sapiens) (UniProt P03372); experiment: qHTS assay to identify small molecule agonists of the estrogen receptor alpha (ER-alpha) signaling pathway (AID 743075; calls by dose curve)
[5] = target: Estrogen receptor (Homo sapiens) (UniProt P03372); experiment: qHTS assay to identify small molecule agonists of the estrogen receptor alpha (ER-alpha) signaling pathway using the BG1 cell line (AID 743079); note: nearly all actives have a fitted effect of over 20% in size; note: potency is the fitted concentration of half-maximal effect
[6] = qHTS assay to identify small molecule antagonists of the estrogen receptor alpha (ER-alpha) signaling pathway using the BG1 cell line - cell viability counter screen (AID 743081);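 note: compound given together with 17beta-estradiol as the ER stimulus; series mostly up to about 70 µM; nearly all actives have a fitted effect of over 45% in size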
Aromatase (Homo sapiens) = Aromatase (Homo sapiens) (UniProt P11511); experiment: qHTS assay to identify aromatase inhibitors (AID 743083); note: nearly all actives have a fitted effect of over 55% in size; note: potency is the fitted concentration of half-maximal effect
[7] = qHTS assay to identify aromatase inhibitors - cell viability counter screen (AID 743084);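 note: cells stimulated with testosterone during compound exposure; nearly all actives have a fitted effect of over 55% in size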
[8] = target: Aryl hydrocarbon receptor (Homo sapiens) (UniProt P35869); experiment: qHTS assay to identify small molecule that activate the aryl hydrocarbon receptor (AhR) signaling pathway (AID 743085); note: nearly all actives have a fitted effect of over 15% in size; note: potency is the fitted concentration of half-maximal effect;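 for activation: HG2L7.5c1 human HepG2 liver cells with stably integrated DRE-driven firefly reporter; series mostly up to about 70 µM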
In short: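 Luminescence (ONE-Glo) from a dioxin-responsive-element luciferase reporter in HG2L7.5c1 HepG2 cells after 24 hr compound exposure at 37C; viability measured by CellTiter-Fluor fluorescence beforehand.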

[9] = qHTS assay to identify small molecule that activate the aryl hydrocarbon receptor (AhR) signaling pathway - cell viability counter screen (AID 743086);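 note: HepG2 liver cells carrying the AhR DRE luciferase reporter; series mostly up to about 70 µM; nearly all actives have a fitted effect of over 45% in size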
In short: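 HepG2-AhR-luc (HG2L7.5c1) cells, 4000/well, were preincubated 5 h at 37C, exposed to compound in qHTS format for 24 hr at 37C, then given CellTiter-Fluor for 30 min; viability was read as fluorescence in the reporter wells.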

[10] = target: Peroxisome proliferator-activated receptor gamma (Homo sapiens) (UniProt P37231); experiment: qHTS assay to identify small molecule agonists of the peroxisome proliferator-activated receptor gamma (PPARg) signaling pathway (AID 743094; active = well fitted activation curve with a large enough effect in the signal ratio in the repeat runs, not every such curve was filed as active; the % refers to the signal ratio)
In short: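 Agonist activity was taken from a beta-lactamase reporter (FRET substrate, 1 h at room temperature) in HEK293H cells carrying a PPARg UAS-bla construct. Compounds in DMSO were incubated 17 h at 37C after a 5 h cell pre-incubation.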

[11] = qHTS assay to identify small molecule antagonists of the peroxisome proliferator-activated receptor gamma (PPARg) signaling pathway - cell viability counter screen (AID 743194); note: nearly all actives have a fitted effect of over 55% in size
In short: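 PPARg-UAS-bla HEK293H cells were plated, rested 5 h at 37 C, then treated with compounds plus rosiglitazone (50 nM final) for 17 h at 37 C; viability was then read by CellTiter-Glo luminescence after 30 min at room temperature.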

[12] = qHTS assay for small molecule agonists of the antioxidant response element (ARE) signaling pathway - cell viability counter screen (AID 743203; calls by dose curve; note: nearly all actives have a fitted effect of over 55% in size)
In short: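 Viability counter screen: CellTiter-Glo luminescence, read after 30 min at room temperature, in ARE-bla HepG2 wells. Compound exposure lasted 16 h at 37C/5% CO2, following a 5 h pre-incubation of the cells after plating.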

[13] = qHTS assay for small molecule activators of the heat shock response signaling pathway - cell viability counter screen (AID 743209); note: nearly all actives have a fitted effect of over 50% in size
In short: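 Cytotoxicity counter screen run in the same wells as the heat-shock bla reporter assay: HeLa HSE-bla cells, 5 h compound exposure at 37 C, viability read by CellTiter-Glo luminescence.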

[14] = qHTS assay for small molecule activators of the heat shock response signaling pathway (AID 743210; active = well fitted activation curve with a large enough effect in the signal ratio in the repeat runs, with a control signal flat, not every such curve was filed as active; the % refers to the signal ratio;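 note: HeLa cells with beta-lactamase reporter driven by heat shock elements; series mostly up to about 63 µM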)
In short: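 Activation of heat shock element-controlled beta-lactamase expression is measured in HeLa cells by LiveBLAzer FRET fluorescence, with compound exposure lasting 5 h at 37 C and substrate loading 2.5 h at room temperature.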

[15] = qHTS assay to identify small molecule agonists of the peroxisome proliferator-activated receptor delta (PPARd) signaling pathway - cell viability counter screen (AID 743211); note: nearly all actives have a fitted effect of over 55% in size
In short: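 Viability was measured as CellTiter-Glo luminescence (30 min, room temperature) in the same wells as the beta-lactamase readout. GeneBLAzer PPARd UAS-bla HEK293H cells received compound after 5 h plating and were incubated 17 h at 37 C.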

[16] = qHTS assay to identify small molecule antagonists of the estrogen receptor alpha (ER-alpha) signaling pathway - cell viability counter screen (AID 743074; calls by dose curve; note: nearly all actives have a fitted effect of over 45% in size)
[17] = target: Peroxisome proliferator-activated receptor gamma (Homo sapiens) (UniProt P37231); experiment: qHTS assay to identify small molecule antagonists of the peroxisome proliferator-activated receptor gamma (PPARg) signaling pathway (AID 743191; calls by dose curve; note: series mostly up to about 63 µM; nearly all actives have a fitted effect of over 30% in size)
In short: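 GeneBLAzer PPARg UAS-bla HEK293H cells carrying a UAS-driven beta-lactamase reporter were plated at 3000 cells/well, preincubated 5 h at 37C, then given compound for 17 h at 37C; LiveBLAzer B/G FRET substrate was read after 1 h at room temperature.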

[18] = qHTS assay for small molecule agonists of the antioxidant response element (ARE) signaling pathway (AID 743202; active = well fitted activation curve with a large enough effect in the signal ratio in the repeat runs, not every such curve was filed as active; the % refers to the signal ratio)
In short: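 Steps: seed ARE-bla HepG2 cells (2,000/well); incubate 5 h at 37 C; add compounds by pin tool; incubate 16 h at 37 C; add FRET substrate; read fluorescence after 2 h at RT.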

[19] = qHTS assay to identify small molecule antagonists of the estrogen receptor alpha (ER-alpha) signaling pathway using the BG1 cell line (AID 743080; calls by dose curve;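 note: BG1 cells stimulated with 17beta-estradiol alongside compound; nearly all actives have a fitted effect of over 25% in size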; note: potency is the fitted concentration of half-maximal effect)
In short: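 BG1-Luc-4E2 cells (endogenous full-length ER-alpha, 4xERE luciferase) hormone-starved 5 days in charcoal-stripped FBS, plated 4,000/well for 24 h, then compound plus 17beta-estradiol for 21.5 h at 37 C; ONE-Glo luminescence read.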

Chain of Aromatase (Homo sapiens) (P11511 whole entry, looked up): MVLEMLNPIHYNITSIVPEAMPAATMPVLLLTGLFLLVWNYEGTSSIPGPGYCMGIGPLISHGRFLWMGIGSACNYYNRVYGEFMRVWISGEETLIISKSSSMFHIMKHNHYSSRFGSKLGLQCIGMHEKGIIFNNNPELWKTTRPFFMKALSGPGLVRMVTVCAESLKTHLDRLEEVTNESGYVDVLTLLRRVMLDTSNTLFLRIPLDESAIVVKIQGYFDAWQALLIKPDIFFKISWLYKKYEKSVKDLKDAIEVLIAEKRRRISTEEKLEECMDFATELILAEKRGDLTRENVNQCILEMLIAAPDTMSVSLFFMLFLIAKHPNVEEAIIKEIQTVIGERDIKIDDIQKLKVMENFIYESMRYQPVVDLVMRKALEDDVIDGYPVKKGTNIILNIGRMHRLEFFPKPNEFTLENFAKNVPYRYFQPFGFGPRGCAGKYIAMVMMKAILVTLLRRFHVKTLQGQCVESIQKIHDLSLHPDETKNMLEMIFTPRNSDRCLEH
Chain of Estrogen receptor (Homo sapiens) (P03372 whole entry, looked up): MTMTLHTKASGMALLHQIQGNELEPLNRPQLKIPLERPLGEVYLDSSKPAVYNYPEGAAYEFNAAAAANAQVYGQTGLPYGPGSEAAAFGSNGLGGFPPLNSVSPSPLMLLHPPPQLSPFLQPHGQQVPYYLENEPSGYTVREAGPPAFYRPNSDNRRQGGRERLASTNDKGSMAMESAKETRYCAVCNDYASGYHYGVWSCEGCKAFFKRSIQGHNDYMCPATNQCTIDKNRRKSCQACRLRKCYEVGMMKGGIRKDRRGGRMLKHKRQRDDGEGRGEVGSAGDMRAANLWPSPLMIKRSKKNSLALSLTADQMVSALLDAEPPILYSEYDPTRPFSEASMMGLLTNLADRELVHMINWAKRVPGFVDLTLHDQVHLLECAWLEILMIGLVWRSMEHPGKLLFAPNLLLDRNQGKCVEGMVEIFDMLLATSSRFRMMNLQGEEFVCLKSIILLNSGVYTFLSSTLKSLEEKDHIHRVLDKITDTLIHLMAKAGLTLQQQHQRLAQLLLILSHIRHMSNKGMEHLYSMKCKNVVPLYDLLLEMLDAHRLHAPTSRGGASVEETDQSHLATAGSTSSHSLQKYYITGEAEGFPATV
Chain of Peroxisome proliferator-activated receptor gamma (Homo sapiens) (P37231 whole entry, looked up): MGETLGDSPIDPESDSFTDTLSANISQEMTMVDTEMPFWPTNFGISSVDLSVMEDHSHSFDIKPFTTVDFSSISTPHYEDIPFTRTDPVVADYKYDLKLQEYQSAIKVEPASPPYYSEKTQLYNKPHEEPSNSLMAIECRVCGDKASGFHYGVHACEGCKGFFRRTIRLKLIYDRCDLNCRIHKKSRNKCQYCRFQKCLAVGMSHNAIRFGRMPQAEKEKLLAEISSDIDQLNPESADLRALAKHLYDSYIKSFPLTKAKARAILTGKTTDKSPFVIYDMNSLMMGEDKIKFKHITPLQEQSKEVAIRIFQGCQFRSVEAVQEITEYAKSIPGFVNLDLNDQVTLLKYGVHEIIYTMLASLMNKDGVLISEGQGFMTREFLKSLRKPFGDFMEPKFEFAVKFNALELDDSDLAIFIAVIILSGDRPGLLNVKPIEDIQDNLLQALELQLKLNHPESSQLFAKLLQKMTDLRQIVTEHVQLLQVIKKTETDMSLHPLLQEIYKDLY
Chain of Aryl hydrocarbon receptor (Homo sapiens) (P35869 whole entry, looked up): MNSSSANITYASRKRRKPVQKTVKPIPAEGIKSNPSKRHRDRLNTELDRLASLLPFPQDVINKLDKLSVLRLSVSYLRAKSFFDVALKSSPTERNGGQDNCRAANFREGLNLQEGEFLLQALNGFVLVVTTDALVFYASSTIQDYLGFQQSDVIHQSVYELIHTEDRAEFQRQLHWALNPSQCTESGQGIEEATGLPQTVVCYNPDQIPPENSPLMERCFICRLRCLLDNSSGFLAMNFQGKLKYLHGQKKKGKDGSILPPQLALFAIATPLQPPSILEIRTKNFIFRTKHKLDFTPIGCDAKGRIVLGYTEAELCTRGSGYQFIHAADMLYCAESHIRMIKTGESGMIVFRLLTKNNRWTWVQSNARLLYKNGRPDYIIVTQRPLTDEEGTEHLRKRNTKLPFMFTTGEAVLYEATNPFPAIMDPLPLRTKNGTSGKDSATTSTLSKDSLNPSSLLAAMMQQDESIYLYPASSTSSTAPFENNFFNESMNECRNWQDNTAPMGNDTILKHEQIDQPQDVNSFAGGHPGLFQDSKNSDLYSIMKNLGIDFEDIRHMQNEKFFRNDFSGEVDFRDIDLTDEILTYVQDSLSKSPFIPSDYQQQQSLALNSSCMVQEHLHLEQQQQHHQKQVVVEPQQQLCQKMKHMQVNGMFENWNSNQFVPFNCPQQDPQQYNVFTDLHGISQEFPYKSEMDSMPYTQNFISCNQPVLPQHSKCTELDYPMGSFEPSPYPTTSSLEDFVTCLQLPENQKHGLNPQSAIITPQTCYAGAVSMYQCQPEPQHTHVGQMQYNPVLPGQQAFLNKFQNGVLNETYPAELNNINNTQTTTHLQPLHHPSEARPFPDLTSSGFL

| SMILES | Potency [1] | Potency [2] | outcome [3] | Potency [4] | Potency [5] | outcome [6] | Potency (Aromatase (Homo sapiens)) | outcome [7] | Potency [8] | outcome [9] | outcome [10] | outcome [11] | outcome [12] | Potency [13] | outcome [14] | outcome [15] | Potency [16] | outcome [17] | Potency [18] | Potency [19] |
| --- | --- | --- | --- | --- | --- | --- | --- | --- | --- | --- | --- | --- | --- | --- | --- | --- | --- | --- | --- | --- |
| C/C(=N\O)c1ccc(OCC(=O)N2CCCCC2)cc1 | inactive | inactive | inactive | inactive | 4.22 µM (active) | inactive | inactive | inactive | 5.96 µM (active) | inactive | inactive | inactive | inactive | inactive | inactive | inactive | – | – | – | – |
| CC(C)C(C)C | inactive | inactive | – | – | – | inactive | inactive | inactive | inactive | inactive | inactive | – | – | inactive | inactive | – | inactive | inactive | inactive | – |
| NCC1CCC(C(=O)Oc2ccc(CCC(=O)O)cc2)CC1 (stereo unspecified) | inactive | inactive | inactive | inactive | – | inactive | – | inactive | inactive | inactive | – | inactive | inactive | inactive | inactive | inactive | inactive | inactive | inactive | 26.6 µM (active) |
| C=CCON/C(CCC)=C1\C(=O)CC(C)(C)C(C(=O)OC)=C1O | inactive | inactive | – | – | – | inactive | inactive | inactive | inactive | inactive | inactive | inactive | – | inactive | inactive | inactive | inactive | inactive | inactive | – |
| O=c1c(O)c(O)c1=O | inactive | inactive | – | – | – | inactive | inactive | inactive | inactive | inactive | inactive | inactive | inactive | inactive | inactive | inactive | inactive | inactive | inactive | – |
| COc1ccc(Cl)cc1C | inactive | inactive | – | – | – | inactive | inactive | inactive | inactive | inactive | – | inactive | inactive | inactive | inactive | inactive | inactive | – | inactive | – |
| COCCCOc1cc(C[C@@H](C[C@H](N)[C@@H](O)C[C@H](C(=O)NCC(C)(C)C(N)=O)C(C)C)C(C)C)ccc1OC | inactive | inactive | inactive | inactive | inactive | inactive | inactive | inactive | inactive | inactive | inactive | – | – | inactive | inactive | inactive | – | inactive | inactive | – |
| CCc1ncc(C)[nH]1 | inactive | inactive | – | – | – | inactive | inactive | inactive | inactive | inactive | inactive | inactive | inactive | inactive | inactive | inactive | inactive | inactive | inactive | – |
| Cc1ccc2ccccc2n1 | inactive | inactive | – | – | – | inactive | inactive | inactive | inactive | inactive | – | inactive | inactive | inactive | – | inactive | inactive | inactive | inactive | – |
| Cc1ccc(O)c(C(=O)c2ccccc2)c1 | inactive | inactive | – | – | – | inactive | 55 µM (active) | – | inactive | inactive | inactive | – | inactive | inactive | inactive | inactive | inactive | – | inactive | – |
| CC(C)(C)OC=O | inactive | inactive | – | – | – | inactive | inactive | inactive | inactive | – | – | inactive | inactive | inactive | inactive | inactive | inactive | inactive | inactive | – |
| CCCC(=O)C(CC)Sc1ccoc1C (stereo unspecified) | – | inactive | inactive | inactive | inactive | inactive | inactive | inactive | inactive | inactive | inactive | inactive | inactive | inactive | inactive | inactive | inactive | inactive | inactive | inactive |
| COC(C)(C)CC(C)=O | inactive | inactive | – | – | – | inactive | inactive | inactive | inactive | – | inactive | inactive | – | – | inactive | – | inactive | – | inactive | – |
| CCOC(=O)COc1ccc2c(C)c(CCN(CC)CC)c(=O)oc2c1Cl | – | inactive | inactive | inactive | inactive | inactive | inactive | inactive | inactive | inactive | inactive | inactive | inactive | – | – | inactive | inactive | inactive | inactive | inactive |
| Cc1cc(N)no1 | inactive | inactive | – | – | – | inactive | – | – | – | inactive | – | inactive | inactive | inactive | inactive | inactive | inactive | – | – | – |
